Data: ChEMBL document CHEMBL3988442, “University of Dundee, Small-Polar-MMV Screening Library” (2021)
Screen size: about 48,000 compounds; about 13,000 (27%) showed an effect of 50% or more. The list shows a part of the results.

test system: Wolbachia pipientis; experiment: Anti-Wolbachia Cell-Based Screen; format: functional; set-up: scale not given: in the data most compounds retested in dose-response had high values; conditions: 5 µM

Row | Structure (SMILES) | Percent Effect [%]
1 | Cc1c(-c2nnc(SCC(=O)O)n2C(C)c2ccccc2)cnn1C (stereo not drawn) | 8.856
2 | CSc1nccc(N2CCCC(c3nccn3C(C)C)C2)n1 (stereo not drawn) | 6.418
3 | CC1(C)CNC(=O)CN(C(=O)COc2ccccc2)C1 | 99.32
4 | COC(=O)c1cccn1C1CCN(Cc2cnc3ccccn23)CC1 | 132
5 | CCn1c(C)nnc1SCCNC(=O)c1cnc(N(C)C)nc1C | -11.93
6 | O=C(NCC1(O)CCOCC1)c1ccn(-c2ccccc2F)n1 | -4.813
7 | Cc1cccc(C(=O)NCCNCC2CNc3ccnn3C2)c1 (stereo not drawn) | -9.397
8 | Cc1nc(C2CCCNC2)cc(N(C)CCc2ccccc2)n1 (stereo not drawn) | 1.735
9 | O=C(c1scc2c1OCCO2)N1CCN(Cc2cccc(F)c2)CC1 | -25.63
10 | O=C(CN1CCCC(CO)C1)NCCOc1cccc(Cl)c1 (stereo not drawn) | 0.8563
11 | O=C(c1ccco1)N1CCCn2cnc(COCC3CC3)c2C1 | -7.899
12 | Cc1cnn(CCNCc2c(C)nn(Cc3ccccc3)c2C)c1 | -5.977
13 | Cc1cc(C(=O)NCCN2CCCCC2)nn1C(C)(C)C | 88.73
14 | CC(=O)Nc1cc(C(=O)N2CCOCC2c2ccc(C)o2)ccc1F (stereo not drawn) | -2.563
15 | Cc1nc(NCc2cccc(F)c2)cc(C2CCNCC2)n1.Cl | 92.9
16 | COc1ccc(OCCN(C)C(=O)NC(C)c2nncn2C)cc1 (stereo not drawn) | 5.358
17 | Cc1nn(C)cc1-c1ccnc(N2CCN(c3ccccc3)C(=O)C2)n1 | -10.97
18 | O=C(O)C(F)(F)F.O=C(O)C(F)(F)F.O=c1ccc2c(n1Cc1cccnc1)CCN(CC1CCOC1)CC2 (stereo not drawn) | -12.29
19 | Cc1nc(-c2cccc(N3CCC(NC4CCOCC4)CC3)c2)cs1 | -8.689
20 | CCc1cnc(N)nc1N1CCN(C(C)=O)CC1 | -3.404
21 | CN(Cc1cnc(N)nc1)C(=O)C1CCN(C(=O)C2CCCC2)CC1 | -2.189

Row | Structure (SMILES) | Percent Effect [%]
22 | Cc1ccc2c(n1)N(CCn1cccn1)CCN(CC1CC1)C2.O=C(O)C(F)(F)F.O=C(O)C(F)(F)F | 102.9
23 | CC(C(=O)N1CCN(c2ccc(F)cc2)CC1)n1ccnc1 (stereo not drawn) | 2.016
24 | Cc1nn(C)c(Cl)c1C1CCCN1CC(=O)NCc1ccco1 (stereo not drawn) | 93.09
25 | O=C(NCc1ccc(-n2cncn2)nc1)c1ccc2c(c1)CCO2 | 2.792
26 | CCN1Cc2ccccc2CC2(CCN(C)CC2)C1=O | 106.4
27 | Cc1ccc2[nH]nc(C(=O)NCC3CCN(Cc4c[nH]cn4)C3)c2c1 (stereo not drawn) | -10.2
28 | COC(=O)c1cccc(C(=O)N(C)Cc2ccsc2)c1 | 77.93
29 | CN(C)S(=O)(=O)N(C)C(c1cccc(F)c1)c1ccccn1 (stereo not drawn) | 51.58
30 | CC(=O)c1cc(CN2C[C@@H](NS(=O)(=O)N(C)C)[C@H](C(C)C)C2)cs1 | -2.035
31 | CN1CCC2(CC1)CC(NC(=O)c1csnn1)c1ccccc1O2.O=C(O)C(F)(F)F (stereo not drawn) | -8.669
32 | CN(CCCc1cc(-c2cccc(F)c2)n[nH]1)C(=O)Cn1cncn1 | -5.082
33 | O=C1CC2(CCN(c3nncs3)C2)CN1c1cccc(F)c1 (stereo not drawn) | 96.11
34 | O=C(Cc1ccc(-n2cccn2)cc1)N1CCCC(n2cccn2)C1 (stereo not drawn) | 7.23
35 | CCCn1nnc(NCc2cc(Br)cc(Br)c2OC)n1 | 116
36 | COCc1cnc2n1CCN(Cc1cccnc1)C2C.O=C(O)C(F)(F)F.O=C(O)C(F)(F)F (stereo not drawn) | -12.59
37 | CC(=O)N1CCCC(Cc2cncc(Br)c2)C1 (stereo not drawn) | 130.8
38 | O=C(c1ccc(Cl)s1)N1CCC2(CNS(=O)(=O)c3cnccc3O2)C1 (stereo not drawn) | 130.4
39 | CN1CCCC(c2nccnc2-c2cccc(Cl)c2)C1 (stereo not drawn) | 117.7
40 | CN(CCC(=O)NC1CC1)Cc1ccc(Cl)s1 | -12.79
41 | CN(Cc1ccoc1)C(=O)CN1C(=O)OC(C)(C)C1=O | -7.956
42 | CNC(=O)C(C)(C)N1CCC[C@H]1C(=O)NCCN1CCCC1.Cl.Cl | 7.406

Row | Structure (SMILES) | Percent Effect [%]
43 | NC(=O)CN1CCC(NC2CSCCc3ccccc32)CC1 (stereo not drawn) | -6.664
44 | CCNC(=O)[C@@H]1C[C@@H](NC(=O)Cc2ccncc2)CN1Cc1ccsc1 | -6.435
45 | CC1Cc2ccccc2N1Cc1occc1C(=O)O (stereo not drawn) | -32.9
46 | O=C1NCCN1C1CCN(Cc2coc(-c3ccc(F)cc3)n2)CC1 | 91.35
47 | CN1CCN(Cc2noc(CC3CCc4ccccc43)n2)CC1 (stereo not drawn) | 3.539
48 | O=C1NCC2(CCCN(Cc3ccc(Cl)s3)C2)Oc2ccccc21 (stereo not drawn) | 7.994
49 | COc1ccc(CNC2(Cc3cc(CC(C)C)on3)COC2)cc1 | 1.284
50 | CSc1nsc(NC(=O)c2cc(C3CC3)nn2C)n1 | 105.4
51 | COCCN1CC(C(=O)NCc2ccc(C)s2)CC1=O (stereo not drawn) | -3.089
52 | CN(C)C(=O)NC1COC2(CCN(C(=O)c3ccc(Cl)cc3)CC2)C1 (stereo not drawn) | -7.709
53 | c1ccc2c(Cc3nnc([C@H]4CCN(CC5CC5)C4)o3)c[nH]c2c1 | -3.432
54 | COc1cc(-c2nccn2CCn2cccn2)cc2c1OCO2 | -19.98
55 | NC(=O)C1CCN(S(=O)(=O)c2cnn(-c3ccccc3)c2)C1 (stereo not drawn) | -1.203
56 | O=C(c1ccco1)N(CC(F)(F)F)C1CCCOC1 (stereo not drawn) | -12.11
57 | CCC(C)(O)CNC(=O)Nc1ccc(C)cc1Br (stereo not drawn) | -22.84
58 | CC(C)C(=O)N1CCC(CNc2nc(C(C)C)nc3c2cnn3C)CC1 | -5.658
59 | CCc1c(C(=O)N2CC(C)OC(C)(C)C2)cnn1-c1ccccn1 (stereo not drawn) | -9.37
60 | O=C(CN1CCCCCC1)N1CCc2nnc(C3CCCNC3)n2CC1 (stereo not drawn) | 109
61 | CCN(CC)c1ccc(NC(=O)NCC2(C(N)=O)CCOCC2)cn1 | -0.5907
62 | COCC(=O)N1CCC2(CC1)CC(OC)CO2 (stereo not drawn) | -10.72
63 | Cc1ccc(CN2CCS(=O)(=O)C(C)(C)C2)cc1C | 113.6
